In PubChem BioAssay AID1159580 (chemical genetic matrix, 2015):
About 2,000 (36%) of roughly 5,500 compounds were called active. About 18% were inconclusive and are not listed. Rule as the data show it: active = normalized growth mostly below about 0.91 (no sharp cut-off); inconclusive = no clear call, values can overlap the other calls; inactive = mostly above about 0.92. This is one part of the list.

Experiment: chemical genetic growth profiling, strain panel (AID 1159580);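 also: tested at 20 µM; growth read once vehicle control cultures reached saturation at 30 °C; 1 = growth at the plate median or of vehicle wells; lower values mean less growth of the strain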
Conditions: S. cerevisiae deletion strains, growth OD

Measured: normalized growth

O=C(Oc1cc(Cl)c(Cl)cc1Cl)C1c2ccccc2Oc2ccccc21
inactive: locus YAR019C, strain CDC15, active compounds read low 0.953 | locus YBL105C, strain PKC1, active compounds read low 0.943 | locus YBR135W, strain CKS1, active compounds read low 0.944 | locus YBR136W, strain MEC1, active compounds read low 0.937 | locus YBR160W, strain CDC28, active compounds read low 0.94 | locus YDL017W, strain CDC7, active compounds read low 0.937 | locus YDL028C, strain MPS1, active compounds read low 0.943 | locus YDL101C, strain DUN1, active compounds read low 0.945 | locus YDL108W, strain KIN28, active compounds read low 0.941 | locus YDL132W, strain cdc53, active compounds read low 0.934 | locus YDL214C, strain PRR2, active compounds read low 0.95 | locus YDR052C, strain DBF4, active compounds read low 0.96 | locus YDR054C, strain cdc34, active compounds read low 0.927 | locus YDR226W, strain ADK1, active compounds read low 0.963 | locus YDR477W, strain SNF1, active compounds read low 0.912 | locus YER123W, strain YCK3, active compounds read low 0.961 | locus YER133W, strain GLC7, active compounds read low 0.982 | locus YFL009W, strain cdc4, active compounds read low 0.933 | locus YFL029C, strain CAK1, active compounds read low 0.95 | locus YFR003C, strain YPI1, active compounds read low 0.941 | locus YFR019W, strain FAB1, active compounds read low 0.996 | locus YFR028C, strain CDC14, active compounds read low 0.949 | locus YGR040W, strain KSS1, active compounds read low 0.907 | locus YGR052W, strain FMP48, active compounds read low 0.924 | locus YGR092W, strain DBF2, active compounds read low 0.655 | locus YHR079C, strain IRE1, active compounds read low 0.829 | locus YHR082C, strain KSP1, active compounds read low 0.976 | locus YHR205W, strain SCH9, active compounds read low 0.924 | locus YIL147C, strain SLN1, active compounds read low 0.936 | locus YJL095W, strain BCK1, active compounds read low 0.862 | locus YJL128C, strain PBS2, active compounds read low 0.887 | locus YJL157C, strain FAR1, active compounds read low 0.979 | locus YJR016C, strain ILV3, active compounds read low 0.945 | locus YJR066W, strain TOR1 (second series), active compounds read low 0.865 | locus YJR066W, strain TOR1, active compounds read low 0.93 | locus YKL048C, strain ELM1, active compounds read low 0.883 | locus YKL067W, strain YNK1, active compounds read low 0.951 | locus YKL101W, strain HSL1, active compounds read low 0.9 | locus YKL193C, strain SDS22, active compounds read low 0.958 | locus YKL203C, strain TOR2, active compounds read low 0.958 | locus YLR133W, strain CKI1, active compounds read low 0.981 | locus YLR403W, strain SFP1, active compounds read low 0.957 | locus YML070W, strain DAK1, active compounds read low 0.962 | locus YMR001C, strain CDC5, active compounds read low 0.951 | locus YMR205C, strain PFK2 (second series), active compounds read low 0.971 | locus YMR277W, strain FCP1, active compounds read low 0.96 | locus YNL006W, strain LST8, active compounds read low 0.945 | locus YNL020C, strain ARK1, active compounds read low 0.986 | locus YNL161W, strain CBK1, active compounds read low 0.94 | locus YNL183C, strain NPR1, active compounds read low 0.884 | locus YNL207W, strain RIO2, active compounds read low 0.925 | locus YNL222W, strain SSU72, active compounds read low 0.942 | locus YNL307C, strain MCK1 (second series), active compounds read low 0.9 | locus YOL078W, strain AVO1, active compounds read low 0.959 | locus YOL136C, strain PFK27, active compounds read low 0.976 | locus YOR061W, strain CKA2, active compounds read low 0.995 | locus YOR119C, strain RIO1, active compounds read low 0.988 | locus YOR231W, strain MKK1, active compounds read low 0.856 | locus YOR329C, strain SCD5, active compounds read low 0.943 | locus YPL031C, strain PHO85, active compounds read low 0.903 | locus YPL153C, strain RAD53, active compounds read low 0.904 | locus YPL204W, strain HRR25, active compounds read low 0.867 | locus YPL209C, strain IPL1, active compounds read low 0.938 | locus YPR025C, strain CCL1, active compounds read low 0.939 | locus YPR106W, strain ISR1, active compounds read low 0.931 | locus YPR111W, strain DBF20, active compounds read low 0.901 | strain NNK1, active compounds read low 0.927 | strain TSCII, active compounds read low 0.944
active: locus YHR030C, strain SLT2, active compounds read low 0.75 | locus YLR113W, strain HOG1, active compounds read low 0.758 | locus YPL256C, strain CLN2, active compounds read low 0.821
